Measured values: PubChem BioAssay (NCATS)
Inconclusive results are not listed. Active and inactive are the calls of the source. Unless noted, calls follow the shape of the dose curve; as a rule, active = well fitted curve in the direction sought with a large enough effect; inconclusive = small, poorly fitted or top-dose-only effect, or another doubt; inactive = no such curve, though single readings can be large; an effect the other way counts as inactive or inconclusive.

Key:
[1] = qHTS assay for measurement of the activity of small molecule inhibitors on Zika virus induced Caspase-3 activity in human iPSC derived neural progenitor cells (hNPCs) (AID 1224857); also: % of control where 0% means no effect; nearly all actives have a fitted effect of over 65% in size
In short: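 Pretreat hNPCs with compound 1 h; infect ZIKV 2 FFU/cell; 6 h 37 C, 5% CO2; Caspase-Glo 3/7, 30 min RT; luminescence; normalize to no-virus and virus-only wells.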

[2] = qHTS assay for measurement of the activity of small molecule inhibitors on Zika virus induced Caspase-3 activity in human astrocytoma cells (AID 1224859);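 also: plate controls were ZIKV-infected untreated cells for no effect and uninfected cells for full effect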
In short: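 Human SNB-19 astrocytoma cells in RPMI 1640 with 10% FBS receive compound one hour ahead of Zika virus at 2 FFU/cell. After 6 h infection, caspase-3/7 activity is detected by Caspase-Glo luminescence.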

[3] = qHTS assay to identify small molecule inhibitors of chordoma cells - UCH-1 (AID 1259355); also: % is scaled to controls: 0 for no effect and ±100 for the full control effect; nearly all actives have a fitted effect of over 55% in size
In short: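 Screening used approved and investigational drugs in 15-point titration against 800 seeded cells per well. A fixed combination of auranofin with camptothecin, doxorubicin, rubitecan and topotecan followed compound addition, and growth was scored by CellTiter-Glo after 48hr.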

[4] = qHTS assay to identify small molecule inhibitors of chordoma cells - UCH-2 (AID 1259356); also: series mostly up to about 46 µM; % is scaled to controls: 0 for no effect and ±100 for the full control effect
[5] = Natriuretic polypeptide receptor (hNpr1) antagonism - Pilot counterscreen GloSensor control cell line (AID 1347045; calls by dose curve; also: series mostly up to about 38 µM; % is scaled to controls: 0 for no effect and ±100 for the full control effect)
In short: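 Control counterscreen: luciferase cGMP-biosensor HEK293 cells (no Npr1) received compound for 30 min at room temperature after GloSensor substrate loading. Luminescence was measured before and 20 min after soluble guanylyl cyclase activation by 50 uM nitroprusside.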

[6] = molecular target: Atrial natriuretic peptide receptor 1 (Homo sapiens) (UniProt P16066); assay: Natriuretic polypeptide receptor (hNpr1) antagonism - Pilot screen (AID 1347049; calls by dose curve;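 also: agonist-evoked cGMP luminescence read 20 min after hNppA addition; series mostly up to about 58 µM; % is scaled to controls: 0 for no effect and ±100 for the full control effect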)
Chain of Atrial natriuretic peptide receptor 1 (Homo sapiens) (P16066 whole entry, looked up): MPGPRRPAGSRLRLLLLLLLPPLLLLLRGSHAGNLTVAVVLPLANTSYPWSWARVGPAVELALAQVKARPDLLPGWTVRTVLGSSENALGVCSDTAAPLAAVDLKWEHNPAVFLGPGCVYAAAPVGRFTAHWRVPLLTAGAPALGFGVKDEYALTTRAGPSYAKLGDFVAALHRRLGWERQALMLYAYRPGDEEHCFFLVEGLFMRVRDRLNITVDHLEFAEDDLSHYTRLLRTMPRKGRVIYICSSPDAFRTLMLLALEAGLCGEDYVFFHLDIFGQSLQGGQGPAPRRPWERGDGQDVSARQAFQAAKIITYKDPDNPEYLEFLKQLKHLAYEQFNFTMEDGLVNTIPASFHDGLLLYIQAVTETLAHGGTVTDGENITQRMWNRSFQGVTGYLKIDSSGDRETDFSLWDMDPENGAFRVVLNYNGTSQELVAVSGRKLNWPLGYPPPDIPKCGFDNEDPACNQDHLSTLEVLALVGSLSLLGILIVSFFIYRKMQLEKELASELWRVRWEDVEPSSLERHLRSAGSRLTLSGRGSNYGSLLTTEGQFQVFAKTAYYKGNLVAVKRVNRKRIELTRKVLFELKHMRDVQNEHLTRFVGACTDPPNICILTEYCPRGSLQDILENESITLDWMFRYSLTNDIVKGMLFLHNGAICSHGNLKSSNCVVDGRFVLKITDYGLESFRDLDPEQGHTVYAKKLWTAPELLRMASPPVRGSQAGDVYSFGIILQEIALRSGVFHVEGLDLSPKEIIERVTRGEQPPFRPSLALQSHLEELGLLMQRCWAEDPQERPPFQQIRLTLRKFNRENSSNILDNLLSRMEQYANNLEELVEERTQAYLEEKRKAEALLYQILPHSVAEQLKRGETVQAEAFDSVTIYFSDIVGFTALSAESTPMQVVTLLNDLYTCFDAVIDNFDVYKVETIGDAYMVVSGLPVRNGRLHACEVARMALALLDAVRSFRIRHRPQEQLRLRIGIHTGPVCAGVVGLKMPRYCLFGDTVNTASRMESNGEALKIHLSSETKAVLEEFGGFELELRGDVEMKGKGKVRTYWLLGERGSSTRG
In short: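 cGMP-sensor HEK293/hNpr1 cells, 1500/well, plated overnight at 37C. 2% GloSensor reagent, 2 h RT. Compound (23 nL pin transfer) 30 min RT, baseline luminescence pre-read. 0.1 nM hNppA, 20 min RT, post-read.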

[7] = molecular target: Atrial natriuretic peptide receptor 2 (Homo sapiens) (UniProt P20594); assay: Natriuretic polypeptide receptor (hNpr2) antagonism - Pilot subtype selectivity assay (AID 1347050; calls by dose curve; also: % is scaled to controls: 0 for no effect and ±100 for the full control effect)
Chain of Atrial natriuretic peptide receptor 2 (Homo sapiens) (P20594 whole entry, looked up): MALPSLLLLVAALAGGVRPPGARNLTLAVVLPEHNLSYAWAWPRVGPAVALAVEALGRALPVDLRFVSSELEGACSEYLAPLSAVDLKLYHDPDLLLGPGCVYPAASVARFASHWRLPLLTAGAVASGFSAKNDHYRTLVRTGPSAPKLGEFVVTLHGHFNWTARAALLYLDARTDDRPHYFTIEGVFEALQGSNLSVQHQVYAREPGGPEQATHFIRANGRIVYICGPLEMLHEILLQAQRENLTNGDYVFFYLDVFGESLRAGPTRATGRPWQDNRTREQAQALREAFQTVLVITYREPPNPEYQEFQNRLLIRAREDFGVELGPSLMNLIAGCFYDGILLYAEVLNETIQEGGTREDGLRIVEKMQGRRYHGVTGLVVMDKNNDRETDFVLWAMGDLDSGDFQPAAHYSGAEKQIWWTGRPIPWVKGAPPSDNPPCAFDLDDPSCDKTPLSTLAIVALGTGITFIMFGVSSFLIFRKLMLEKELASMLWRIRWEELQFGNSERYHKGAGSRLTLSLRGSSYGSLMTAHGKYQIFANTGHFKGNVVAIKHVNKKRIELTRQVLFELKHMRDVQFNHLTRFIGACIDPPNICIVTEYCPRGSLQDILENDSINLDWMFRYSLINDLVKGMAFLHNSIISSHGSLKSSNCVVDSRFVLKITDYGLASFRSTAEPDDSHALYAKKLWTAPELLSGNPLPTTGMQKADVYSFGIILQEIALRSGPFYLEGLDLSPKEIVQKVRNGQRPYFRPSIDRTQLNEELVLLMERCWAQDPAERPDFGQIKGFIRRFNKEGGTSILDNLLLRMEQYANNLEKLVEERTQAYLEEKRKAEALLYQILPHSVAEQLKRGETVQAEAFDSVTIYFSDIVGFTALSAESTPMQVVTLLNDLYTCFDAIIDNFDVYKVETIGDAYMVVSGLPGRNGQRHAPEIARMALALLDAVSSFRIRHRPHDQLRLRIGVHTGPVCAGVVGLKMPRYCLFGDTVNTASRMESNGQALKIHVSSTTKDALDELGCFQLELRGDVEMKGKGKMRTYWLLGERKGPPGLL
In short: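 Luminescence from a genetically encoded cGMP luciferase biosensor in hNpr2-expressing HEK293 cells is read before and 20 min after adding 1 nM hNppC. Test compounds, in interplate 1:5 titrations, are added 30-50 min ahead of the agonist.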

[8] = NS1 protein of Zika virus - qHTS assay to identify small molecule inhibitors in human HEK 293 cells (AID 1347053);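 also: series mostly up to about 46 µM; plate controls were infected untreated cells for no effect and uninfected cells for full effect; nearly all actives have a fitted effect of over 55% in size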
In short: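 In this cell-based screen, HEK 293 cultures received compound for one hour before Zika MR766 at MOI = 0.5. NS1 was quantified 24 hours later by TR-FRET, normalized to virus-free wells and infected wells.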

[9] = molecular target: T1, Tyrosine-protein phosphatase non-receptor type substrate 1 (Homo sapiens) + Leukocyte surface antigen CD47 (Homo sapiens) (UniProt P78324+Q08722); assay: CD47-SIRPalpha protein protein interaction - LANCE assay qHTS validation (AID 1347057; active = well fitted curve in the direction sought with a large enough effect in the signal ratio, with a control signal flat, not every such curve was filed as active; the % refers to the signal ratio; also: series mostly up to about 38 µM; 0% is about no effect)
T1 sequence (P78324 whole entry, looked up, the tested form may be a part): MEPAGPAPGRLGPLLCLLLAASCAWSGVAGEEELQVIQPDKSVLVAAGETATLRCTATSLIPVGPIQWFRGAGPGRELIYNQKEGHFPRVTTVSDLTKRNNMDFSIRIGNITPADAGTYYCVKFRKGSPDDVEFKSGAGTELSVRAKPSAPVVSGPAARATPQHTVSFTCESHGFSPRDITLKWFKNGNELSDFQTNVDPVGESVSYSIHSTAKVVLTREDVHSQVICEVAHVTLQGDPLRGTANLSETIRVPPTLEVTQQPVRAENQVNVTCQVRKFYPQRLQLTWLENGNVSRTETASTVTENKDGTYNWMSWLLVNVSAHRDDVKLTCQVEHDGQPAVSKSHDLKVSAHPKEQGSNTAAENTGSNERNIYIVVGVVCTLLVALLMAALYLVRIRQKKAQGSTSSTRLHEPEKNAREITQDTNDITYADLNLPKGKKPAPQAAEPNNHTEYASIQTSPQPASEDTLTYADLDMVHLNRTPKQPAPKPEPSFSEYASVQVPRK
T1 sequence (Q08722 whole entry, looked up, the tested form may be a part): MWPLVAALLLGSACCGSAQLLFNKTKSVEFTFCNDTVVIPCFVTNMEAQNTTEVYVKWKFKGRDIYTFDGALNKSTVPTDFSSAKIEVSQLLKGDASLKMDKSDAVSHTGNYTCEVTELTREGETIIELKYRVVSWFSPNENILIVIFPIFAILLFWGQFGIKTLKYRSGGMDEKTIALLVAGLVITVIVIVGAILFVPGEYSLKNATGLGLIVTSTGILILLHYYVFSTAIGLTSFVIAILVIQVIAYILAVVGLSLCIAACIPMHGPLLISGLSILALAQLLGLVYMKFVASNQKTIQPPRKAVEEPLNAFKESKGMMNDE
In short: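 Inhibition of soluble CD47/SIRPalpha ectodomain association by titrated compounds, measured as 665/615 nm time-resolved FRET ratio after sequential 30 min room-temperature incubations.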

[10] = molecular target: T1, Tyrosine-protein phosphatase non-receptor type substrate 1 (Homo sapiens) + Leukocyte surface antigen CD47 (Homo sapiens); assay: CD47-SIRPalpha protein protein interaction - HTRF assay qHTS validation (AID 1347058; active = well fitted curve in the direction sought with a large enough effect in the signal ratio, not every such curve was filed as active; the % refers to the signal ratio; also: series mostly up to about 38 µM; 0% is about no effect)
In short: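 Soluble extracellular domains (6His-CD47, Avi-tag-biotinylated SIRPalpha) in PBS pH 7.4 with 0.05% IGEPAL CA-630. Compounds were preincubated 30 min at RT with CD47 and anti-His-Eu, then SIRPalpha and SAV-XL665 were added. TR-FRET 665/615 ratio.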

[11] = molecular target: T1, Tyrosine-protein phosphatase non-receptor type substrate 1 (Homo sapiens) + Leukocyte surface antigen CD47 (Homo sapiens); assay: CD47-SIRPalpha protein protein interaction - Alpha assay qHTS validation (AID 1347059)
In short: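 SIRPalpha-biotin 25 nM + cpd, 30 min RT, dark; add CD47-His 12.5 nM, 30 min; add Ni-NTA/SAV beads 10 ug/mL, 30 min; AlphaScreen. Buffer PBS pH 7.4 + 0.05% IGEPAL CA-630. Non-biotinylated SIRPalpha as control inhibitor.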

[12] = qHTS of pediatric cancer cell lines to identify multiple opportunities for drug repurposing: Primary screen for DAOY cells (AID 1347090);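 also: series mostly up to about 46 µM; plate controls were DMSO for no effect and bortezomib for full effect; nearly all actives have a fitted effect of over 55% in size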
In short: (§1)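 Viability measured as metabolically active cells via CellTiter-Glo luminescence following 48 hours of compound exposure, 11-point dilutions in confirmatory testing. 500-1,000 cells/well plated 5 hours before dosing; controls were DMSO and 2.3 µM bortezomib.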

[13] = qHTS of pediatric cancer cell lines to identify multiple opportunities for drug repurposing: Primary screen for SJ-GBM2 cells (AID 1347091);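 also: plate controls were DMSO neutral control for no effect and bortezomib for full effect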
In short: as §1

[14] = P-glycoprotein substrates identified in KB-8-5-11 adenocarcinoma cell line, qHTS therapeutic library screen (AID 1346987); also: series mostly up to about 44 µM; % is scaled to controls: 0 for no effect and ±100 for the full control effect; nearly all actives have a fitted effect of over 65% in size
In short: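 Compounds are pinned in dose-response onto KB-8-5-11 cells (500 cells/well, colchicine-free medium) and left 72 h at 37 degree C. CellTiter-Glo luminescence then yields AC50 values.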

[15] = molecular target: Parathyroid hormone/parathyroid hormone-related peptide receptor (Homo sapiens) (UniProt Q03431); assay: qHTS for PTHR1 Agonists: Optimization Screen against the NCGC LOPAC library (AID 1347079);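 also: GloSensor cAMP luminescence in HEK-293 GP2 cells expressing human PTHR1 with IBMX; 0% is about no effect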
Chain of Parathyroid hormone/parathyroid hormone-related peptide receptor (Homo sapiens) (Q03431 whole entry, looked up): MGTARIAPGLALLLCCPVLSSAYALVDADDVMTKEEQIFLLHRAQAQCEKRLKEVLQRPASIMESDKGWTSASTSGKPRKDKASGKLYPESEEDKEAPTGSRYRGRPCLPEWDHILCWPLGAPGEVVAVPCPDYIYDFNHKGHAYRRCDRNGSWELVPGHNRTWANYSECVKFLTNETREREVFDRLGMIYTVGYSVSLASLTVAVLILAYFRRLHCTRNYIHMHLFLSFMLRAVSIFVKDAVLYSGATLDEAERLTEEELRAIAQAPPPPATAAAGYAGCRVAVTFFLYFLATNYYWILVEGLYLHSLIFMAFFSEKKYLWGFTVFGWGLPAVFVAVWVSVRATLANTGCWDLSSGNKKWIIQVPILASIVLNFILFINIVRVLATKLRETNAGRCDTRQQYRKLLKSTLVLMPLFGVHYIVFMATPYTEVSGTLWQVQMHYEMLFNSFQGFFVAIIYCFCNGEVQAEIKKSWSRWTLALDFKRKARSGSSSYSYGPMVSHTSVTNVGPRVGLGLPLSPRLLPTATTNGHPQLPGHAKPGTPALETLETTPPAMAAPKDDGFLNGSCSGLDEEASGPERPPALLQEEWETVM
In short: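 HEK-293 GP2 cells, PTHR1 + GloSensor cAMP; 3000 cells/well, o/n. Luciferin + IBMX 0.5mM each (stock), 1 hr 37C. Cpd titration, 1 hr 37C. Lum after 15 min RT. Ctrl M-PTH(1-15) top 10uM.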

[16] = qHTS of pediatric cancer cell lines to identify multiple opportunities for drug repurposing: Primary screen for TC32 cells (AID 1347089); also: % is scaled to controls: 0 for no effect and ±100 for the full control effect; nearly all actives have a fitted effect of over 60% in size
In short: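 Luminescent CellTiter-Glo read-out of metabolically active TC32 cells after 48 h compound exposure. Primary: MIPE 11-point, 0.78 nM–46 µM; NPC 8-point, 0.59 nM–46 µM. Confirmatory: 11-point dilutions.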

CCN(CC)CCOCCOC(=O)C1(c2ccccc2)CCCC1
inactive: outcome [1] | outcome [2] | Potency [3] | Potency [4] | Potency [5] | Potency [6] | Potency [7] | outcome [8] | outcome [9] | outcome [10] | Potency [11] | Potency [12] | Potency [13]

NC(Cc1ccc(Cl)cc1)C(=O)O (configuration not stated)
inactive: outcome [1] | outcome [2] | Potency [3] | Potency [4] | Potency [14] | Potency [5] | Potency [6] | Potency [7] | outcome [8] | outcome [10] | Potency [11] | outcome [15] | activity change, negative = cytotoxic [12] 15.2% [at 0.597 µM] | activity change, negative = cytotoxic [13] 16.4% [at 0.597 µM]

CCOC(=O)C1=C(C)NC(C)=C(C(=O)OC)C1c1cccc(Cl)c1Cl (configuration not stated)
inactive: outcome [1] | outcome [2] | Potency [3] | Potency [4] | Potency [14] | Potency [5] | Potency [6] | Potency [7] | outcome [8] | outcome [10] | Potency [11] | outcome [15] | Potency [12] | Potency [13]

CNCCCN1c2ccccc2CCc2ccccc21
inactive: outcome [1] | outcome [2] | Potency [3] | Potency [4] | Potency [14] | Potency [5] | Potency [6] | outcome [8] | outcome [9] | outcome [10] | Potency [11] | outcome [15] | Potency [16] | Potency [12]

CC(C)NCC(O)c1cc(O)cc(O)c1 (configuration not stated)
inactive: outcome [1] | outcome [2] | Potency [3] | Potency [4] | Potency [5] | Potency [6] | Potency [7] | outcome [8] | outcome [9] | outcome [10] | Potency [11] | outcome [15] | Potency [12] | Potency [13]

C[C@H](CS)C(=O)N1CCC[C@H]1C(=O)O
inactive: outcome [1] | outcome [2] | Potency [3] | Potency [4] | Potency [14] | Potency [5] | Potency [6] | Potency [7] | outcome [8] | outcome [10] | Potency [11] | outcome [15] | Potency [16] | Potency [12] | Potency [13]

COCCc1ccc(OCC(O)CNC(C)C)cc1 (configuration not stated)
inactive: outcome [1] | outcome [2] | Potency [3] | Potency [4] | Potency [5] | Potency [6] | Potency [7] | outcome [8] | outcome [9] | outcome [10] | Potency [11] | outcome [15] | Potency [16] | Potency [12] | Potency [13]

CCCN(CCC)C(=O)C(CCC(=O)O)NC(=O)c1ccccc1 (configuration not stated)
inactive: outcome [1] | outcome [2] | Potency [3] | Potency [4] | Potency [14] | Potency [5] | Potency [6] | Potency [7] | outcome [8] | outcome [10] | Potency [11] | outcome [15] | Potency [12] | Potency [13]

OC(CCN1CCCCC1)(c1ccccc1)C1CCCCC1 (configuration not stated)
inactive: outcome [1] | outcome [2] | Potency [3] | Potency [4] | Potency [14] | Potency [6] | outcome [8] | Potency [16] | Potency [12]
